Results with a measured potency or affinity are listed apart.
Legend:
Staphylococcus aureus = conditions: Concentration 32 ug.mL-1;; ASSAY_TEST Inhibition of Bacterial Growth; detection method Absorption (OD600); MEDIA CAMHB; plate type 384well; NBS; CORNING #3640; time 18 hr
Escherichia coli = conditions: Concentration 32 ug.mL-1;; ASSAY_TEST Inhibition of Bacterial Growth; detection method Absorption (OD600); MEDIA CAMHB; plate type 384well; NBS; CORNING #3640; time 18 hr

Row | Structure (SMILES) | Inhibition (Staphylococcus aureus) | Inhibition (Escherichia coli)
1 | COC(=O)c1ccc(NC(=O)Cn2nc3ccc(S(=O)(=O)C4CCCCC4)nn3c2=O)cc1 | 8.6% | -7.53%
2 | Cc1cc2nn(CC(=O)NCc3ccccc3)c(=O)n2c(Nc2ccc(C)c(F)c2)n1 | -14.43% | -0.54%
3 | COc1cccc(CNC(=O)CSc2nnc3c4cc(-c5cc(C)ccc5C)nn4ccn23)c1OC | 5.75% | -5.6%
4 | COc1ccc(CN(c2cc(C)cc(C)c2)S(=O)(=O)c2cccn3cnnc23)cc1F | -10.31% | -13.2%
5 | COc1ccc(NC(=O)Cn2nc3c(SC4CCCCC4)nccn3c2=O)cc1OC | 4.77% | -3.78%
6 | Cc1ccc(NC(=O)Cn2nc3c4cc(-c5ccc(Cl)cc5)nn4ccn3c2=O)cc1F | 11.6% | 6.51%
7 | O=C(Cn1nc2nc(Nc3ccc(F)cc3)ccn2c1=O)N1CCCC1 | -4.71% | -12.03%
8 | O=C(Cn1nc2c(N3CCOCC3)nccn2c1=O)Nc1ccccc1Br | 17.91% | 6.7%
9 | COc1ccc(C)cc1NC(=O)Cn1nc2cc(C)nc(Nc3ccc(F)cc3)n2c1=O | -14.69% | 2.14%
10 | CCOc1ccc(NC(=O)Cn2nc3ccc(Sc4cccc(F)c4)nn3c2=O)cc1 | 2.36% | -8.51%
11 | N#CCn1nc2n(Cc3ccccc3)c(=O)c3ccc(C(=O)NC4CCCCC4)cc3n2c1=O | -2.91% | -12.22%
12 | COc1cccc(Cn2nc3ccc(-c4ccccc4)nn3c2=O)c1 | 13.4% | -1.58%
13 | CCOc1ccc(-n2ccn3c(SCC(=O)Nc4cc(F)ccc4F)nnc3c2=O)cc1 | -3.91% | 1.2%
